Assay results taken from the supplement of paper PMC10849652.
Targets with a hit are over-represented here; the source holds about 7,900 in all. About 0.6% of all pairs of compound and target were hits.

Compound: CCn1c(C(=O)N(C2CC2)C2CC2)cc2c3c(ncn3C)c(Nc3cc(C)n(C)n3)nc21
Test: log2 fold change, soluble protein after heating vs DMSO (PISA); higher = thermal stabilisation; K562 cells, 10 uM, 30 min; active = over 0.2 and 3.5 SD of the protein, either way, in both replicates (recomputed)
In short: (§1)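 Values are thermal stability changes relative to control samples and are taken from duplicates. They are stated as log2 fold changes. Before quantification by TMTpro 16plex LC-MS/MS with equalised channel sums, K562 cells at 2×10^6 cells/mL were treated with 10 μM compound for 30 min, heated in aliquots for 3 min across 48°C-58°C, pooled, extracted in PBS with 0.5% NP-40 at 4°C, and centrifuged at 21,000xg for 90 min to give the soluble supernatant.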

Sequence of UniProt P48449 (P48449 whole entry, looked up): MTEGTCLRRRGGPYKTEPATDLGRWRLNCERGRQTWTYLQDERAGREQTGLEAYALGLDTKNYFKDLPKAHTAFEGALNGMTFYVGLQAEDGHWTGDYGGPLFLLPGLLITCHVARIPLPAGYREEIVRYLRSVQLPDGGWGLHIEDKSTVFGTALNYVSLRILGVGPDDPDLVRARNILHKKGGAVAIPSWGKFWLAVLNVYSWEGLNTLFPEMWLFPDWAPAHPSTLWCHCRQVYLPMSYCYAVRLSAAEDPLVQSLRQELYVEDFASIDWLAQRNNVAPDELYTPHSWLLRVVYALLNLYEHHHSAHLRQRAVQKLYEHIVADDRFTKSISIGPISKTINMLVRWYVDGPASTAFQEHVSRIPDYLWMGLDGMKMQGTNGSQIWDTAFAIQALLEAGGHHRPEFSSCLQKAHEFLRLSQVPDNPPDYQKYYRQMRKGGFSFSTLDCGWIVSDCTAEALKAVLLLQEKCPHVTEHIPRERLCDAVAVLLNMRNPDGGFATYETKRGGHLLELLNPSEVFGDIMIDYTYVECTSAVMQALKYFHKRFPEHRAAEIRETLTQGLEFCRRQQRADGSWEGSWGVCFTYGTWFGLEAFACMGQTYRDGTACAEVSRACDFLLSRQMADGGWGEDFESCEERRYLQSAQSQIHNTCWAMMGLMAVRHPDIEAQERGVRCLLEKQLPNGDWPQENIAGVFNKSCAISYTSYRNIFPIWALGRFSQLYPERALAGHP
Sequence of UniProt Q6P9B6 (Q6P9B6 whole entry, looked up): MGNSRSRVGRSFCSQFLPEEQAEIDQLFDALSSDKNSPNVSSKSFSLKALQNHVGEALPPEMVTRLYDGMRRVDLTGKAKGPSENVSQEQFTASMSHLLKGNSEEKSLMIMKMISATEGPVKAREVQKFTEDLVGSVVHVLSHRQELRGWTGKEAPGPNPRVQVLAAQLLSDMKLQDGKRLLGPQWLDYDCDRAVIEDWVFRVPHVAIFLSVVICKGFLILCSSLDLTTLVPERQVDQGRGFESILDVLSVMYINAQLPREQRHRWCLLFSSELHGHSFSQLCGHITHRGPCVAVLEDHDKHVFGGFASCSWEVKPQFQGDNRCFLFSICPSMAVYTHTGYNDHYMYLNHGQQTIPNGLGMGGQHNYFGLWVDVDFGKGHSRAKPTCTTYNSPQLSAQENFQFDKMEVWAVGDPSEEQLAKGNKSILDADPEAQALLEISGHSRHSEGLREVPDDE
Sequence of UniProt Q68DH5 (Q68DH5 whole entry, looked up): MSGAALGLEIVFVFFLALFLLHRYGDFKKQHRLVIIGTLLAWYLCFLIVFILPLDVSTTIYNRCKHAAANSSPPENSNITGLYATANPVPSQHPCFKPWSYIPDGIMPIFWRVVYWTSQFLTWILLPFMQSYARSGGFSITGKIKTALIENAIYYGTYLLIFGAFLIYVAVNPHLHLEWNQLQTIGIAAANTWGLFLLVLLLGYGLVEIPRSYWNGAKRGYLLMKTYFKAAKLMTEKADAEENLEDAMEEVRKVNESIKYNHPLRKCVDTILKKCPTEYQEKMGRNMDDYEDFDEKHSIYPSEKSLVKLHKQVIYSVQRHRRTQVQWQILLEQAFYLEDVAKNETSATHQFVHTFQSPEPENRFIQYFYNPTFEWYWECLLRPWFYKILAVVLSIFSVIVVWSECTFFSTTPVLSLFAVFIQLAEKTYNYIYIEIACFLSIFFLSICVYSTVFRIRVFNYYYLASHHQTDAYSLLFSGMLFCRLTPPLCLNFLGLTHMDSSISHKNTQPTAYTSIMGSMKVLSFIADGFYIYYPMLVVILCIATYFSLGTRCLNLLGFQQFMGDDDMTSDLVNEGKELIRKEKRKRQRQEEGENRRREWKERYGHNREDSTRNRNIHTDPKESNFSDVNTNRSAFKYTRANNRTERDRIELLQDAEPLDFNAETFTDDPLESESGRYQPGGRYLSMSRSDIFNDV
Sequence of UniProt P32019 (P32019 whole entry, looked up): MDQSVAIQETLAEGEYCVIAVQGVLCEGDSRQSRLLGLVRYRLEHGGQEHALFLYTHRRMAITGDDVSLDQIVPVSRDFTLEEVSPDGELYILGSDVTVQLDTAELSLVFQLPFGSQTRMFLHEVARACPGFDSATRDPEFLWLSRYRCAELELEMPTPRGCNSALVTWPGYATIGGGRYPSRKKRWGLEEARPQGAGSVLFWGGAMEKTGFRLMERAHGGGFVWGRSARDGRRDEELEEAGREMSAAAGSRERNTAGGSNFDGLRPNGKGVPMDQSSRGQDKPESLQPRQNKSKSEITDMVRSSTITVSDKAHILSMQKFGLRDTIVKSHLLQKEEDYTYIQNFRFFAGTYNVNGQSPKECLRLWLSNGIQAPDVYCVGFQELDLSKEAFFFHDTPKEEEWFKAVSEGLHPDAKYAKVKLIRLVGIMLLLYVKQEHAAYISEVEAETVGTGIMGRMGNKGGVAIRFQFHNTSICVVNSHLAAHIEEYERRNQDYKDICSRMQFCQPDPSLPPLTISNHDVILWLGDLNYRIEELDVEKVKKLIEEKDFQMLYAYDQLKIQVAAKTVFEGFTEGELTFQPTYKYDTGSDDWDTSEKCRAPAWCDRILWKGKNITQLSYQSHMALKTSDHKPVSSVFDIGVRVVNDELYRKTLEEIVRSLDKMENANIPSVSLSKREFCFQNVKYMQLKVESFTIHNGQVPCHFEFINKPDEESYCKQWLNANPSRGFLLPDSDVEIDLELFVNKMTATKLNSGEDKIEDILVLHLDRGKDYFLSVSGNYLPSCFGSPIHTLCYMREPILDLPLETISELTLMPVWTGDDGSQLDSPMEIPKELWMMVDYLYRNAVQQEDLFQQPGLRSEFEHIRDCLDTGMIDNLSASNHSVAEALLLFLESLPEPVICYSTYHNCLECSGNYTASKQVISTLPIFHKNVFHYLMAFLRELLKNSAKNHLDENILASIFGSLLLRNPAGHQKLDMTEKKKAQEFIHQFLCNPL
Sequence of UniProt Q7LBC6 (Q7LBC6 whole entry, looked up): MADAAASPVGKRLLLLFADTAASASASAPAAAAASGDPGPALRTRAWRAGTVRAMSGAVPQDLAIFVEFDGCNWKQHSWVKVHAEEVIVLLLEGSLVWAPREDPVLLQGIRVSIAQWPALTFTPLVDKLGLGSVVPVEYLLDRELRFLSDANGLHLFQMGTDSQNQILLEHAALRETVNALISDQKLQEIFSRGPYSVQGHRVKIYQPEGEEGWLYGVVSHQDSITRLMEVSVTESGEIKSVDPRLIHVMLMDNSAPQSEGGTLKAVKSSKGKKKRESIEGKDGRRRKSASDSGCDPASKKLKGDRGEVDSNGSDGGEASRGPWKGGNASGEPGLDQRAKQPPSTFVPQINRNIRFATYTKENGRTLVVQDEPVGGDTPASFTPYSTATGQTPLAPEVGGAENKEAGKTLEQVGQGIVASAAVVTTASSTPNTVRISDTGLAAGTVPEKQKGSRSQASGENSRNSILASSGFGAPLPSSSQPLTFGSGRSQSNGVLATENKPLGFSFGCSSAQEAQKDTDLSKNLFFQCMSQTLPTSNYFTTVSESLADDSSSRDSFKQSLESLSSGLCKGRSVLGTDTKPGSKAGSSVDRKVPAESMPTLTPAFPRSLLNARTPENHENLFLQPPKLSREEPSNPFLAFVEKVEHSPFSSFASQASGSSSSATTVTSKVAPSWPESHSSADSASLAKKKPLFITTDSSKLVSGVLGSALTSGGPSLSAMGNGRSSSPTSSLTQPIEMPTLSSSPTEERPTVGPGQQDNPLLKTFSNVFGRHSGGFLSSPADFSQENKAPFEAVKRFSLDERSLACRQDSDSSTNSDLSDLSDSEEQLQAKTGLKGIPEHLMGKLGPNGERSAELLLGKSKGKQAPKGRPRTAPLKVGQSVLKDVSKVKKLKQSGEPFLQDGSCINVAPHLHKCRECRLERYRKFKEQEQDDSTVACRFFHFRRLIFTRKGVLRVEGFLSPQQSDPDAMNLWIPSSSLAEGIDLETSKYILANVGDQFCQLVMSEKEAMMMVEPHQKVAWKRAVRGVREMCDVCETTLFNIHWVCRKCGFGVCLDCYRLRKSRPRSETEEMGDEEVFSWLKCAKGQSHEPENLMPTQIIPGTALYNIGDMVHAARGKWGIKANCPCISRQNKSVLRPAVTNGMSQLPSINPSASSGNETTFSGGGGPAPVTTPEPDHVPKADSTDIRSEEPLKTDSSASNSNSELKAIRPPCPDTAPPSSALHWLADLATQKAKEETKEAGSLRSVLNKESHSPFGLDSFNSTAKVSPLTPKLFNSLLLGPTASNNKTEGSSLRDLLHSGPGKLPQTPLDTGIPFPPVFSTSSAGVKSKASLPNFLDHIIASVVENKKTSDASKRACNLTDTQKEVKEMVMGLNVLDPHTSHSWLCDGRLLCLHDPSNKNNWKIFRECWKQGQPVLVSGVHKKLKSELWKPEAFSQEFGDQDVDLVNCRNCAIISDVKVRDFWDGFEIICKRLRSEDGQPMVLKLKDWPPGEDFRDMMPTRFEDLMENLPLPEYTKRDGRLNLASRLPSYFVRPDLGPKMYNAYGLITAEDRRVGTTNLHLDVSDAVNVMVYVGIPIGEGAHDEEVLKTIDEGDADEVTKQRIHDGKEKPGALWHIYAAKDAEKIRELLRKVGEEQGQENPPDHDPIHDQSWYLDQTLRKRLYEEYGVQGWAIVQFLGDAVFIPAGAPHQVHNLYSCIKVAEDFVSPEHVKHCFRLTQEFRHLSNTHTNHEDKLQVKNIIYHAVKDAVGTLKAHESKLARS
Sequence of UniProt Q8NC54 (Q8NC54 whole entry, looked up): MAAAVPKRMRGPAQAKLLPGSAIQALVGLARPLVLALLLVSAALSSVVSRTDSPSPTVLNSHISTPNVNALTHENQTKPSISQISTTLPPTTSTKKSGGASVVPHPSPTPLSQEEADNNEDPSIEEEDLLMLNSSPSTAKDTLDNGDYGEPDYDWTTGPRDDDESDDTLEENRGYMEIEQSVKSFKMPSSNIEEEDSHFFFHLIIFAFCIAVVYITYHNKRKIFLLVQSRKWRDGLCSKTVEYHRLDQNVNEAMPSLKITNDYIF
Sequence of UniProt Q96A72 (Q96A72 whole entry, looked up): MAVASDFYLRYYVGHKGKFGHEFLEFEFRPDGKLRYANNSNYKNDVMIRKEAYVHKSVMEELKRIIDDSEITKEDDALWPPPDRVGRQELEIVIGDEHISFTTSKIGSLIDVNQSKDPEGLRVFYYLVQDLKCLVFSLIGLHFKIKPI

log2 fold change, inactive:
KDM3B (UniProt Q7LBC6) -0.024, MAP2K7 isoform 4 (UniProt O14733) 0.017, MIEF1 (UniProt L0R8F8) 0.017, MARCKSL1 (UniProt P49006) 0.02, MEPCE (UniProt Q7L2J0) 0.009, MCUR1 (UniProt Q96AQ8) -0.027, MED1 (UniProt Q15648) -0.001, LNPEP (UniProt Q9UIQ6) 0.016, IPO7 (UniProt O95373) 0.008, LMNB1 (UniProt P20700) -0.021, MAGEC2 (UniProt Q9UBF1) 0.038, KDELR2 (UniProt P33947) -0.031, INTS7 (UniProt Q9NVH2) -0.119, LMBRD2 (UniProt Q68DH5) -0.007, INPP5B (UniProt P32019) -0.029, IRF2BPL (UniProt Q9H1B7) -0.042, KIF3A (UniProt Q9Y496) -0.004, LNPK (UniProt Q9C0E8) -0.032, LEO1 (UniProt Q8WVC0) -0.007, MCU (UniProt Q8NE86) -0.082, MAP1LC3B2 (UniProt A6NCE7) -0.003, MAST4 (UniProt O15021) 0.056, ILK (UniProt Q13418) -0.037, LARP7 isoform 3 (UniProt Q4G0J3) 0.034, LDAH isoform 2 (UniProt Q9H6V9) -0.011, MFN2 (UniProt O95140) -0.004, MAGOHB (UniProt Q96A72) -0.041, LMNB2 (UniProt Q03252) -0.061, LTV1 (UniProt Q96GA3) 0.021, KLHL18 (UniProt O94889) -0.038, MFSD5 isoform 2 (UniProt Q6N075) -0.012, MEAK7 (UniProt Q6P9B6) -0.025, MCCC2 (UniProt Q9HCC0) -0.007, ITIH4 (UniProt Q14624) 0.108, KNTC1 (UniProt P50748) -0.015, MFGE8 (UniProt Q08431) 0.063, KCT2 (UniProt Q8NC54) 0.089, MAPK9 (UniProt P45984) -0.004, LSS (UniProt P48449) -0.056

Compound: CCn1cc(-c2ccnc3[nH]c(-c4cccc(CN(C)C)c4)cc23)c(-c2ccc(NC(=O)N(C)C)cc2)n1
Test: as above
In short: as §1

log2 fold change, inactive:
KDM3B (UniProt Q7LBC6) 0.001, MAP2K7 isoform 4 (UniProt O14733) -0.086, MIEF1 (UniProt L0R8F8) -0.065, MARCKSL1 (UniProt P49006) -0.015, MEPCE (UniProt Q7L2J0) -0.013, MCUR1 (UniProt Q96AQ8) -0.041, MED1 (UniProt Q15648) -0.04, LNPEP (UniProt Q9UIQ6) -0.02, IPO7 (UniProt O95373) -0.038, LMNB1 (UniProt P20700) 0.115, MAGEC2 (UniProt Q9UBF1) -0.048, KDELR2 (UniProt P33947) -0.016, INTS7 (UniProt Q9NVH2) -0.1, LMBRD2 (UniProt Q68DH5) -0.018, INPP5B (UniProt P32019) 0.031, IRF2BPL (UniProt Q9H1B7) -0.023, KIF3A (UniProt Q9Y496) -0.093, LNPK (UniProt Q9C0E8) 0.018, LEO1 (UniProt Q8WVC0) -0.051, MCU (UniProt Q8NE86) -0.048, MAP1LC3B2 (UniProt A6NCE7) 0.004, MAST4 (UniProt O15021) -0.102, ILK (UniProt Q13418) -0.052, LARP7 isoform 3 (UniProt Q4G0J3) -0.032, LDAH isoform 2 (UniProt Q9H6V9) -0.148, MFN2 (UniProt O95140) 0.011, MAGOHB (UniProt Q96A72) 0.003, LMNB2 (UniProt Q03252) 0.043, LTV1 (UniProt Q96GA3) 0.023, KLHL18 (UniProt O94889) -0.01, MFSD5 isoform 2 (UniProt Q6N075) 0.028, MEAK7 (UniProt Q6P9B6) -0.03, MCCC2 (UniProt Q9HCC0) -0.013, ITIH4 (UniProt Q14624) 0.102, KNTC1 (UniProt P50748) -0.007, MFGE8 (UniProt Q08431) -0.057, KCT2 (UniProt Q8NC54) -0.03, MAPK9 (UniProt P45984) 0.03, LSS (UniProt P48449) -0.024
